# Measurements from PubChem BioAssay (EPA / NIEHS).
# Where “and” joins values, the source holds several entries; their conditions need not be identical. Equal entries are not always repeated. Inconclusive results are not listed. More than one record can exist for a structure, and the calls need not agree. Calls of active or inactive are those of the source. How the source made its calls, unless noted: active means hit-call score of the fitted dose curve at least 0.9, where 1 is the maximum; inconclusive means response in the unintended direction; inactive means score below 0.9.
# Key:
# [1] = target: rat Gamma-Aminobutyric Acid Type A Receptor, Non-Selective (GABAR-NonSelective), Gabra1 (gene 29705) (UniProt P62813); assay: NVS_LGIC_rGABAR_NonSelective: NovaScreen (NVS) Ligand-Gated Ion Channel Assay for rat Gamma-Aminobutyric Acid Type A Receptor, Non-Selective (GABAR-NonSelective) (AID 2283326)
# In short: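 Radioligand displacement on rat whole-brain extract, 1 h, filter scintillation readout; signal loss fitted versus DMSO. Primary screen in duplicate at 25 uM; hits (e.g. ≥30% inhibition) retested in concentration-response up to 50 uM.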
# [2] = target: rat Thyrotropin Releasing Hormone Receptor (TRH), Trhr (gene 25570) (UniProt Q01717); assay: NVS_GPCR_rTRH: NovaScreen (NVS) G Protein-Coupled Receptor Assay for rat Thyrotropin Releasing Hormone Receptor (TRH) (AID 2283329);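 further: hit means lower bound tracer signal versus DMSO baseline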
# In short: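 Rat forebrain membranes; radioligand displacement at TRH receptor by filter-based scintillation counting, read 4 h after dosing. Duplicate single-point screen at 25 uM, actives rerun in concentration series; loss of signal relative to DMSO.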
# [3] = target: Sodium channel protein type 1 subunit alpha (Rattus norvegicus) (UniProt P04774); assay: NVS_IC_rNaCh_site2: NovaScreen (NVS) Ion Channel Assay for rat Sodium Channel, Site 2 (NaCh) (AID 2283322);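 further: hit means loss of radioligand binding signal relative to DMSO so AC50 marks displacement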
# In short: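 Membranes: rat forebrain. Format: competitive radioligand displacement, filter separation, scintillation readout, 1 h exposure. Primary screen in duplicate at 25 uM; actives retested in concentration series.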
# [4] = target: human Peripheral-type Benzodiazepine Receptor (PBR), TSPO (gene 706) (UniProt P30536); assay: NVS_MP_hPBR: NovaScreen (NVS) Membrane Protein Assay for human Peripheral-type Benzodiazepine Receptor (PBR) (AID 2283331);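 further: hits reduce radioligand binding relative to DMSO baseline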
# In short: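 Human colonic cell membranes were incubated with test chemical for 1 hour; radioligand binding was measured by filter-based scintillation counting. Primary screen ran in duplicate at 25 uM, with actives followed in concentration series; loss of signal versus DMSO baseline.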
# [5] = target: human Androgen Receptor (AR), AR (gene 367) (UniProt P10275); assay: NVS_NR_hAR: NovaScreen (NVS) Nuclear Receptor Binding Assay for human Androgen Receptor (AR) (AID 2283332)
# In short: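 Actives from a duplicate 25 uM single-point screen went on to concentration series. Read-out after 20 h was scintillation counting of displaced radioligand in LnCAP extract, with DMSO as baseline.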
# [6] = target: Voltage-gated inwardly rectifying potassium channel KCNH2 (Homo sapiens) (UniProt Q12809); assay: NVS_IC_hKhERGCh: NovaScreen (NVS) Ion Channel Assay for human Potassium Channel ERG (KhERGCh) (AID 2283333)
# In short: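 Cell-free radioligand competition binding on hERG protein extracted from CHO cells, read by filter-based scintillation counting 0.75 h after dosing. Primary screen at 25 uM in duplicate, actives followed in concentration series. Signal loss fitted versus DMSO.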
# [7] = target: rat Peripheral-type Benzodiazepine Receptor (PBR), Tspo (gene 24230) (UniProt P16257); assay: NVS_MP_rPBR: NovaScreen (NVS) Membrane Protein Assay for rat Peripheral-type Benzodiazepine Receptor (PBR) (AID 2283335)
# In short: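 Rat kidney membranes; radioligand binding with displacement, filter-based scintillation counting, 1 h incubation. Primary screen in duplicate at 25 uM, actives followed in concentration series; loss of binding vs DMSO.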
# NCBI gene 24521 = assay: NVS_IC_rKATPCh: NovaScreen (NVS) Ion Channel Assay for rat Potassium Channel, ATP-Sensitive (KATPCh) (AID 2283319)
# In short: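 Rat cortical membranes; radioligand binding at ATP-sensitive K channel site, filter-based scintillation counting 2 h after dosing. Single-point duplicate screen at 25 uM, hits rerun in concentration-response up to 50 uM; loss of signal versus DMSO.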
# [8] = target: bovine Gamma-Aminobutyric Acid Type A Receptor BDZ, alpha 1 site (GABARa1), GABRA1 (gene 780973) (UniProt P08219); assay: NVS_LGIC_bGABARa1: NovaScreen (NVS) Ligand-Gated Ion Channel Assay for bovine Gamma-Aminobutyric Acid Type A Receptor BDZ, alpha 1 site (GABARa1) (AID 2283321)
# In short: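 Radioligand competition binding on bovine cortical membranes, 0.75 h, filter-based scintillation counting. Primary single concentration 25 uM in duplicate; actives rerun in concentration-response to 50 uM max. Loss of signal fitted versus DMSO.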
# [9] = target: bovine Gamma-Aminobutyric Acid Type A Receptor Agonist (GABAR Agonist), GABRA1 (gene 780973) (UniProt P08219); assay: NVS_LGIC_bGABAR_Agonist: NovaScreen (NVS) Ligand-Gated Ion Channel Assay for bovine Gamma-Aminobutyric Acid Type A Receptor Agonist (GABAR Agonist) (AID 2283338)
# In short: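 Radioligand binding to bovine cerebellar membranes in agonist format, read by filter-based scintillation counting after 1 h. Primary screen in duplicate at 25 uM, with actives followed in concentration series. Gain of signal versus DMSO.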
# [10] = target: Glutamate receptor ionotropic, kainate 1 (Rattus norvegicus) (UniProt P22756); assay: NVS_IC_rKAR: NovaScreen (NVS) Ion Channel Assay for rat Kainic Acid Receptors (KAR) (AID 2283334; active means hit-call score of the fitted dose curve at least 0.9, where 1 is the maximum; inactive means score below 0.9)
# In short: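 Radioligand displacement binding using rat forebrain membranes, 1 h incubation, filter-based scintillation counting. Screened in duplicate at 25 uM, with actives retested in concentration-response up to 50 uM; fitted against DMSO.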
# [11] = target: rat Oxytocin Receptor (OXT), Oxtr (gene 25342) (UniProt P70536); assay: NVS_GPCR_rOXT: NovaScreen (NVS) G Protein-Coupled Receptor Assay for rat Oxytocin Receptor (OXT) (AID 2283330)
# In short: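 Radioligand displacement on rat uterine membranes, 1 h incubation, filter-based scintillation counting. Chemicals were screened in duplicate at 25 uM, and those passing threshold were retested in concentration-response up to 50 uM. Loss of binding was fitted versus DMSO.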
# [12] = target: rat Glycine Receptor, Strychnine-sensitive (GlyRStrySens), Glra1 (gene 25674) (UniProt P07727); assay: NVS_LGIC_rGlyRStrySens: NovaScreen (NVS) Ligand-Gated Ion Channel Assay for rat Glycine Receptor, Strychnine-sensitive (GlyRStrySens) (AID 2283341)
# In short: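 Radioligand displacement on rat spinal cord membranes, 1 hr, filter scintillation read-out. Single-concentration duplicate screen at 25 uM; chemicals meeting threshold (e.g., 30% inhibition) rerun in concentration-response up to 50 uM. Loss of binding fitted versus DMSO.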
# [13] = NVS_IC_rCaBTZCHL: NovaScreen (NVS) Ion Channel Assay for Calcium Channel, Type L, Benzothiazepine Site (CaBTZCHL) (AID 2283337)
# In short: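 Radioligand displacement at the benzothiazepine site using rat cortical membranes; bound label measured by filtration and scintillation counting 1.5 h after dosing. Single-point 25 uM in duplicate, then concentration series; DMSO baseline.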
# [14] = target: rat Glutamate, MK-801 Agonist Site (GluNMDA_MK801), Grin1 (gene 24408) (UniProt P35439); assay: NVS_LGIC_rGluNMDA_MK801_Agonist: NovaScreen (NVS) Ligand-Gated Ion Channel Assay for rat Glutamate, MK-801 Agonist Site (GluNMDA_MK801) (AID 2283340)
# In short: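 Radioligand binding at MK-801 site in rat forebrain membranes, 1.5 h incubation, filter-based scintillation counting. Initially 25 uM in duplicate; actives then run in concentration-response up to 50 uM, fitted for gain of signal versus DMSO.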
# Sequence of rat Glycine Receptor, Strychnine-sensitive (GlyRStrySens), Glra1 (gene 25674) (P07727 whole entry, looked up): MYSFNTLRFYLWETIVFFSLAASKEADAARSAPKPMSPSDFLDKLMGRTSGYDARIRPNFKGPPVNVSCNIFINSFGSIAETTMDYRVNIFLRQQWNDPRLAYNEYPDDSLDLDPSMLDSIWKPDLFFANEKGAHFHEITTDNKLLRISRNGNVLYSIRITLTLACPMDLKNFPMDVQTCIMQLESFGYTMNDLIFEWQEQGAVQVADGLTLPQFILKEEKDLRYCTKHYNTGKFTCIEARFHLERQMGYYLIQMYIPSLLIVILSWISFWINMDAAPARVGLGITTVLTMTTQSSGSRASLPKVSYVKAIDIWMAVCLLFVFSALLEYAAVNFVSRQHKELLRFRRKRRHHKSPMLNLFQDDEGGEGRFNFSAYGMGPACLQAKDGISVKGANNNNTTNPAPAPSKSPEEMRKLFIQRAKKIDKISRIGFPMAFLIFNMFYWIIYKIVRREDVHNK
# Sequence of rat Gamma-Aminobutyric Acid Type A Receptor, Non-Selective (GABAR-NonSelective), Gabra1 (gene 29705) (P62813 whole entry, looked up): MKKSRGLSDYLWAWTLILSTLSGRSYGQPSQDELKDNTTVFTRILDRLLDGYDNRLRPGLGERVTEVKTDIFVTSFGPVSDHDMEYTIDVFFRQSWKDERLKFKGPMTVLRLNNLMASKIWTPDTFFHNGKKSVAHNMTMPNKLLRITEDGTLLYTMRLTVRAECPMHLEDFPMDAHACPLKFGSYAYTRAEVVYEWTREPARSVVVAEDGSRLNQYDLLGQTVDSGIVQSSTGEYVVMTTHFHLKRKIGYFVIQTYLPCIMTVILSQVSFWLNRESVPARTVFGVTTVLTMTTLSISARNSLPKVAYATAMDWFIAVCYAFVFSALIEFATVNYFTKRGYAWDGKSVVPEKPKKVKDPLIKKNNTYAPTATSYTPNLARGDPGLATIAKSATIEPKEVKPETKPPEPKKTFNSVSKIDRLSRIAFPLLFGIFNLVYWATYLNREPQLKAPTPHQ
# Sequence of rat Peripheral-type Benzodiazepine Receptor (PBR), Tspo (gene 24230) (P16257 whole entry, looked up): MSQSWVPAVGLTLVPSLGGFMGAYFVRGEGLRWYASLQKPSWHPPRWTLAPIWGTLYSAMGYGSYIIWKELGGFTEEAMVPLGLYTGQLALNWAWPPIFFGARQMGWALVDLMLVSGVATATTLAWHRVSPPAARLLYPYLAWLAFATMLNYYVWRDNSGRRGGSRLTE
# Sequence of human Peripheral-type Benzodiazepine Receptor (PBR), TSPO (gene 706) (P30536 whole entry, looked up): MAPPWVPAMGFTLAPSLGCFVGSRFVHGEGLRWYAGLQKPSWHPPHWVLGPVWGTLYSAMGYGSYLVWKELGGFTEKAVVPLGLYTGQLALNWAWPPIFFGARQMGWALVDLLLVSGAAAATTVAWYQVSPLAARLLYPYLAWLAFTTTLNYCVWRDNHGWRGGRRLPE
# Sequence of rat Thyrotropin Releasing Hormone Receptor (TRH), Trhr (gene 25570) (Q01717 whole entry, looked up): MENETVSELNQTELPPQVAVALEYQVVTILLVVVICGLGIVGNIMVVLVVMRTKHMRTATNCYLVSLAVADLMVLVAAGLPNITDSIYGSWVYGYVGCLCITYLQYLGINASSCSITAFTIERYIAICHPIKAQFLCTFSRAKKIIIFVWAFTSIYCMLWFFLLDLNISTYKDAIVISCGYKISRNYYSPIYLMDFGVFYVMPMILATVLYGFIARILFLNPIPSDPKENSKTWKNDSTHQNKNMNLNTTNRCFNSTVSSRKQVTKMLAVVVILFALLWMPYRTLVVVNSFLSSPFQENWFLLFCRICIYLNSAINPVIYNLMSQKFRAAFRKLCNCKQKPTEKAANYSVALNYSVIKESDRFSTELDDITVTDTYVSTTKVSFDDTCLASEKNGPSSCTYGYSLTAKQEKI
# Sequence of human Androgen Receptor (AR), AR (gene 367) (P10275 whole entry, looked up): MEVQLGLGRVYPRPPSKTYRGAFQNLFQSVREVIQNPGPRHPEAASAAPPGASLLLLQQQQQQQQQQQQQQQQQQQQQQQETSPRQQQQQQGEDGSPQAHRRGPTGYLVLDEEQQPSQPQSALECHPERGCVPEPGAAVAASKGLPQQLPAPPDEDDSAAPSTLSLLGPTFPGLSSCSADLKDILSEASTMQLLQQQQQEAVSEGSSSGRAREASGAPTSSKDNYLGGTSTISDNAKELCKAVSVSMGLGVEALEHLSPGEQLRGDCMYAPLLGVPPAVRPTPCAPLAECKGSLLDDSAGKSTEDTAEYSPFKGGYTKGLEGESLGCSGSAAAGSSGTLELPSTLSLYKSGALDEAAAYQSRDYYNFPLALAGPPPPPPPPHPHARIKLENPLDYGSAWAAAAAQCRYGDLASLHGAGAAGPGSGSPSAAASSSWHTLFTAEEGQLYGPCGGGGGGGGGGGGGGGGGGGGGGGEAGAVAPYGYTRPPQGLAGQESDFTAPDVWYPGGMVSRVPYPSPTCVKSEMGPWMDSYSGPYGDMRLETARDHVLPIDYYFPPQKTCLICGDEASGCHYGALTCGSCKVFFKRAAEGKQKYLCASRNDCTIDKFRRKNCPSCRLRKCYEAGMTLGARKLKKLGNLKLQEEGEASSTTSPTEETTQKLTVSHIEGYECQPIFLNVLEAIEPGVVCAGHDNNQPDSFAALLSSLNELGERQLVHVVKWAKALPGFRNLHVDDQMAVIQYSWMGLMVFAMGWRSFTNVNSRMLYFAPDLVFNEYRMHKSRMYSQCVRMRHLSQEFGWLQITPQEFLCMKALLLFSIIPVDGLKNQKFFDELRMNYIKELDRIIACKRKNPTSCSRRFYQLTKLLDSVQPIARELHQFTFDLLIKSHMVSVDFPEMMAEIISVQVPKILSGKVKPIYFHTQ
# Sequence of Glutamate receptor ionotropic, kainate 1 (Rattus norvegicus) (P22756 whole entry, looked up): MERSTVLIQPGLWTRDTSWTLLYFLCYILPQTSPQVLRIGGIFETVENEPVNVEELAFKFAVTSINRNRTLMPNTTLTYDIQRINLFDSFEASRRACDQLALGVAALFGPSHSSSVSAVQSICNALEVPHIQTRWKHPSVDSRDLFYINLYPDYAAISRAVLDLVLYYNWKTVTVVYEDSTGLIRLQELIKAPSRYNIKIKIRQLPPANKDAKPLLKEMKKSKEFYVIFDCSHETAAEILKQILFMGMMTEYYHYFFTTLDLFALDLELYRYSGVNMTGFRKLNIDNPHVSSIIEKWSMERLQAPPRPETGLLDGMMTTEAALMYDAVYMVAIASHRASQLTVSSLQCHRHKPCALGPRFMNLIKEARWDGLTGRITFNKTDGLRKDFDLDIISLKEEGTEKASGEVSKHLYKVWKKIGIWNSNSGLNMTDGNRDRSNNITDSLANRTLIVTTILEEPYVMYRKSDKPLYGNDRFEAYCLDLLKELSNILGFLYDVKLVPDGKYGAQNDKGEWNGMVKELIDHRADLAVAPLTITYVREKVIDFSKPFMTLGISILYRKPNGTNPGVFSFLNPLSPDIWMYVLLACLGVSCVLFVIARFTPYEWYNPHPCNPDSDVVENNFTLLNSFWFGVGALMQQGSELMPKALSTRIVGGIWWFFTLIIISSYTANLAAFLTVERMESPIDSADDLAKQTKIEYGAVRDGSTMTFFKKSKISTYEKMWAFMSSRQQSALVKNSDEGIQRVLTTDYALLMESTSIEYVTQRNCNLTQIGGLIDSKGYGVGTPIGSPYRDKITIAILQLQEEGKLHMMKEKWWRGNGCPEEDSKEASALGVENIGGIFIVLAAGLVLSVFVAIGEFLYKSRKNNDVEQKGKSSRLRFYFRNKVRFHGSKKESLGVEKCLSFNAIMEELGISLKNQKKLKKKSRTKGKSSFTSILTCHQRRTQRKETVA
# Sequence of rat Oxytocin Receptor (OXT), Oxtr (gene 25342) (P70536 whole entry, looked up): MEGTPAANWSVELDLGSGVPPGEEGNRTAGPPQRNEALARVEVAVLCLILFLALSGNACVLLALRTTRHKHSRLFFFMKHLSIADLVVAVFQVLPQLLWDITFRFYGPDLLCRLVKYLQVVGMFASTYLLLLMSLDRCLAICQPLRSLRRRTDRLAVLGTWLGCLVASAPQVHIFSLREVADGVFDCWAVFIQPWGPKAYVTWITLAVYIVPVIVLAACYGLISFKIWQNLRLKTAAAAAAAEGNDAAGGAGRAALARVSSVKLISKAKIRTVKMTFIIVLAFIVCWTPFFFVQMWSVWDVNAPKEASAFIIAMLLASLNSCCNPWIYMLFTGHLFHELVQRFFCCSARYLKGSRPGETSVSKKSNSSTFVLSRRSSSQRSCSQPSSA
# Sequence of bovine Gamma-Aminobutyric Acid Type A Receptor Agonist (GABAR Agonist), GABRA1 (gene 780973) (P08219 whole entry, looked up): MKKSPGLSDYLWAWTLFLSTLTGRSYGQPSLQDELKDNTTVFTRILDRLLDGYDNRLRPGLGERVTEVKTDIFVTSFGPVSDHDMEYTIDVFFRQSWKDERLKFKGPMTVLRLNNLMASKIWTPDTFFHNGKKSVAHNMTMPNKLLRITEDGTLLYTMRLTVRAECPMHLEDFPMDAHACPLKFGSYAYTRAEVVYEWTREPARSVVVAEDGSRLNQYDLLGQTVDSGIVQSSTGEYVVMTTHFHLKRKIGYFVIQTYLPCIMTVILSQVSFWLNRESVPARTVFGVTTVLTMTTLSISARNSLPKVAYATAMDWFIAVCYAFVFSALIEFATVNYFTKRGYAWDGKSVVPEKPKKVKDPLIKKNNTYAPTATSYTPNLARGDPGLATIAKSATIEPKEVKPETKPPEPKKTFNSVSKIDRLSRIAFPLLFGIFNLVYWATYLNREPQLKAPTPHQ
# Sequence of bovine Gamma-Aminobutyric Acid Type A Receptor BDZ, alpha 1 site (GABARa1), GABRA1 (gene 780973) (P08219 whole entry, looked up): as above
structure (smiles),measurement,setting,value
N#Cc1cc(Br)c(O)c(Br)c1,outcome,[1],inactive
CCOc1cc(Oc2ccc(C(F)(F)F)cc2Cl)ccc1[N+](=O)[O-],outcome,[2],inactive
CCCC1COC(Cn2cncn2)(c2ccc(Cl)cc2Cl)O1 (centres undefined),AC50,[3],25 µM (active)
same,AC50,[4],17.3 µM (active)
same,AC50,[5],18.1 µM (active)
same,outcome,[6],inactive
same,AC50,[7],12.3 µM (active)
COC(=O)c1ccccc1C(=O)OC,outcome,NCBI gene 24521,inactive
same,outcome,[4],inactive
CCOC(=O)C(Cl)Cc1cc(-n2nc(C)n(C(F)F)c2=O)c(F)cc1Cl (centres undefined),outcome,[8],inactive
same,outcome,[1],inactive
same,AC50,[4],25 µM (active)
same,AC50,[7],16.1 µM (active)
CN(C)C(=S)SSC(=S)N(C)C,outcome,[1],inactive
same,AC50,[7],11 µM (active)
COC(=O)C(C)Oc1ccc(Oc2ccc(Cl)cc2Cl)cc1 (centres undefined),outcome,NCBI gene 24521,inactive
CCON=C(CC)C1=C(O)CC(c2c(C)cc(C)cc2C)CC1=O (centres undefined),outcome,[4],inactive
CCNc1nc(Cl)nc(NC(C)C)n1,outcome,[9],inactive
COc1cnc(OC)n2nc(NS(=O)(=O)c3c(OCC(F)F)cccc3C(F)(F)F)nc12,outcome,[10],inactive
C=CC1(C)OC(=O)N(c2cc(Cl)cc(Cl)c2)C1=O (centres undefined),outcome,[11],inactive
same,outcome,[4],inactive
same,AC50,[7],2.19 µM (active) and 1.01 µM (active) and 693 nM (active)
same,outcome,[7],inactive
COP(N)(=O)SC (centres undefined),outcome,[4],inactive
CC(Oc1ccc(Cl)cc1Cl)C(=O)O (centres undefined),outcome,[12],inactive
CCCCNC(=O)n1c(NC(=O)OC)nc2ccccc21,outcome,[12],inactive
Cc1ccc(-c2c(Cl)nc(C#N)n2S(=O)(=O)N(C)C)cc1,outcome,[4],inactive
same,outcome,[7],inactive
CC(C)Oc1cc(-n2nc(C(C)(C)C)oc2=O)c(Cl)cc1Cl,outcome,[2],inactive
CO/C=C(/C(=O)OC)c1ccccc1Oc1cc(Oc2ccccc2C#N)ncn1,outcome,[10],inactive
same,AC50,[7],3.17 µM (active) [middle of 4 runs]
same,AC50,[13],6.63 µM (active) and 15.4 µM (active)
same,outcome,[14],inactive
CCOC(=O)CC(SP(=S)(OC)OC)C(=O)OCC (centres undefined),AC50,[4],2.17 µM (active)
same,AC50,[5],25 µM (active)
same,AC50,[7],10.5 µM (active)
CC1=C(C(=O)Nc2ccccc2)SCCO1,AC50,[4],20.5 µM (active)
same,AC50,[7],12.3 µM (active)
CNC(=O)ON=CC(C)(C)SC,outcome,[4],inactive
O=C(O)COc1nc(Cl)c(Cl)cc1Cl,outcome,[4],inactive
same,AC50,[7],14.6 µM (active)
Cc1c(F)c(F)c(COC(=O)C2C(/C=C(\Cl)C(F)(F)F)C2(C)C)c(F)c1F (centres undefined),outcome,[12],inactive
COC(=O)N(OC)c1ccccc1COc1ccn(-c2ccc(Cl)cc2)n1,AC50,[4],0.105 µM (active)
same,AC50,[7],0.26 µM (active)
